Active and inactive are the calls of the source.
Experiments:
[1] = test system: Plasmodium falciparum Sir2 (PF13_0152, Sir2A); assay: Plasmodium falciparum Sir2A binding compounds – biochemical, small-molecule microarray, 635 nm fluorescence, primary screen (AID 1098); settings: fluorescence 635 nm, higher = more signal;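 further: score merges spot fluorescence intensity with its signal-to-noise ratio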
[2] = probe aDKK1 binding to arrayed compounds – biochemical, biotinylated probe, 635/667 nm fluorescence, primary screen (AID 1099); settings: small-molecule microarray, higher = more signal;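 further: score merges 667nm spot fluorescence with signal to noise across triplicate slides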
[3] = probe aCHRDL2 binding to arrayed compounds – biochemical, biotinylated probe, 635/667 nm fluorescence, primary screen (AID 1100); settings: small-molecule microarray, higher = more signal
[4] = change in splice reporter luminescence, either direction, cell-based, HEK293, spliceosome inhibition project, primary screen (AID 1101); settings: HEK293 splicing luciferase reporter, 24 h, higher = more signal, called active from +8 up or from −8 down;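 further: HEK293 cells carrying a splicing-competent luciferase reporter gene; test concentration not given here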
[5] = target: Fibroblast growth factor 10 (Homo sapiens) (UniProt O15520); assay: compounds binding fibroblast growth factor 10 – biochemical, small-molecule microarray, 635 nm fluorescence, primary screen (AID 1102); settings: FGF10 binding, fluorescence 635 nm, higher = more signal
[6] = test system: glycogen synthase kinase-3 (GSK3A per assay name; protocol says GSK3B); assay: compounds binding glycogen synthase kinase-3 – biochemical, small-molecule microarray, 635 nm fluorescence, GSK3A, primary screen (AID 1103); settings: fluorescence 635 nm, higher = more signal; further: the record names both GSK3A and GSK3B
[7] = target: Epidermal growth factor receptor (Homo sapiens) (UniProt P00533); assay: compounds binding epidermal growth factor receptor – biochemical, small-molecule microarray, 635 nm fluorescence, primary screen (AID 1104); settings: EGFR binding, higher = more signal;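 further: score merges 667 nm emission intensity with spot signal to noise over triplicate slides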
[8] = target: Follistatin-related protein 3 (Homo sapiens) (UniProt O95633); assay: compounds binding follistatin-related protein 3 – biochemical, small-molecule microarray, 635 nm fluorescence, primary screen (AID 1105); settings: FSTL3 binding, higher = more signal;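 further: score merges emission near 667 nm and signal to noise per printed spot across three slides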
[9] = target: Dickkopf-related protein 1 (Homo sapiens) (UniProt O94907); assay: small molecules binding DKK1 protein – biochemical, small-molecule microarray, 635 nm fluorescence scan, primary screen (AID 1106); settings: higher = more signal;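 further: score merges emission near 667 nm with signal to noise over three replicate slides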
[10] = test system: Inhibin beta A chain (activin A); assay: small molecules binding activin A – biochemical, small-molecule microarray, 635 nm fluorescence scan, primary screen (AID 1107); settings: INHBA, higher = more signal;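 further: mouse activin A protein probed at 4.33 µg/mL on printed slides; score merges bound-protein fluorescence near 667 nm with spot signal-to-noise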
[11] = test system: Human papillomavirus type 1a protein E7 (residues 44-93); assay: small molecules binding HPV E7 44-93 – biochemical, small-molecule microarray, residues 44-93, 635 nm fluorescence, primary screen (AID 1108); settings: fluorescence 635 nm, higher = more signal;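 further: E7 fragment applied at 1 µg/mL in TBST for 1 h at 4 C; score combines spot fluorescence with its signal to noise ratio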
[12] = hepatitis C replication reporter changes, two-sided – Huh7 cells, luciferase reporter, HCV replication inhibitor project, primary screen (AID 1109); settings: Huh7 HCV replicon luciferase reporter, 48 h; higher = more signal;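 further: huh7 hepatoma cells harbouring a luciferase neomycin HCV replicon reporter; luciferase luminescence as measure of HCV replicon replication; test concentration not given here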
[13] = target: Left-right determination factor 2 (Homo sapiens) (UniProt O00292); assay: small molecules binding LEFTY2 protein – biochemical, small-molecule microarray, 635 nm fluorescence scan, primary screen (AID 1110); settings: higher = more signal
[14] = target: Calmodulin-1 (Homo sapiens) (UniProt P0DP23); assay: small molecules binding calmodulin-1 with EGTA – biochemical, small-molecule microarray, Cy5-labelled CALM1, profiling panel (AID 1111); settings: Cy5-CALM1 binding fluorescence, higher = more signal;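 further: labelled calmodulin applied in Tris saline Tween buffer holding calcium plus EGTA and DTT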
[15] = target: Calmodulin-1 (Homo sapiens) (UniProt P0DP23); assay: small molecules binding Ca-loaded calmodulin-1 – biochemical, small-molecule microarray, Cy5-labelled CALM1, plus calcium, artefact control for SMM control-protein annotation, profiling panel (AID 1112); settings: Cy5-CALM1 binding fluorescence, higher = more signal;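 further: score merges spot fluorescence with signal to noise from triplicate slides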
[16] = probe aWnt5a binding to arrayed compounds – biochemical, biotinylated probe, 635/667 nm fluorescence, primary screen (AID 1113); settings: small-molecule microarray, higher = more signal;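 further: score merges 667 nm fluorescence intensity with signal-to-noise per printed feature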
[17] = probe aShh binding to arrayed compounds – biochemical, biotinylated probe, 635/667 nm fluorescence, primary screen (AID 1114); settings: small-molecule microarray, higher = more signal;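 further: probe is biotin-labelled aShh protein from a stem cell growth factor screen; measures binding of labelled protein to compounds printed on the slide; score merges feature fluorescence at 667 nm with signal-to-noise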
[18] = probe aNog binding to arrayed compounds – biochemical, biotinylated probe, 635/667 nm fluorescence, primary screen (AID 1115); settings: small-molecule microarray, higher = more signal;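 further: probe is biotinylated aNog protein used at 0.15 µg/mL for 1 h at 4 C; z-score combines 667 nm fluorescence of each spot with its signal to noise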
[19] = target: Torsin-1A-interacting protein 1 (Homo sapiens) (UniProt Q5JTV8); assay: compound microarray binding of lysate hLAP1 – cell lysate, small-molecule microarray, COS7 lysate, 635/667 nm fluorescence, primary screen (AID 1116); settings: 635 nm fluorescence, higher = more signal
[20] = target: Alpha-bungarotoxin (Bungarus multicinctus) (UniProt P60615); assay: compounds binding labelled alpha-BTX control protein – biochemical, small-molecule microarray, Alexa647 label, 635/667 nm fluorescence, artefact control for SMM control protein annotation, profiling panel (AID 1117); settings: alpha-BTX-A647 binding fluorescence, higher = more signal
Chain of Alpha-bungarotoxin (Bungarus multicinctus) (P60615 whole entry, looked up): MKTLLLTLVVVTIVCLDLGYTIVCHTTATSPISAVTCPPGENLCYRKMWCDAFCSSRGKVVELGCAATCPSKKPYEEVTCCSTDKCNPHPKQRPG

Chain of Torsin-1A-interacting protein 1 (Homo sapiens) (Q5JTV8 whole entry, looked up): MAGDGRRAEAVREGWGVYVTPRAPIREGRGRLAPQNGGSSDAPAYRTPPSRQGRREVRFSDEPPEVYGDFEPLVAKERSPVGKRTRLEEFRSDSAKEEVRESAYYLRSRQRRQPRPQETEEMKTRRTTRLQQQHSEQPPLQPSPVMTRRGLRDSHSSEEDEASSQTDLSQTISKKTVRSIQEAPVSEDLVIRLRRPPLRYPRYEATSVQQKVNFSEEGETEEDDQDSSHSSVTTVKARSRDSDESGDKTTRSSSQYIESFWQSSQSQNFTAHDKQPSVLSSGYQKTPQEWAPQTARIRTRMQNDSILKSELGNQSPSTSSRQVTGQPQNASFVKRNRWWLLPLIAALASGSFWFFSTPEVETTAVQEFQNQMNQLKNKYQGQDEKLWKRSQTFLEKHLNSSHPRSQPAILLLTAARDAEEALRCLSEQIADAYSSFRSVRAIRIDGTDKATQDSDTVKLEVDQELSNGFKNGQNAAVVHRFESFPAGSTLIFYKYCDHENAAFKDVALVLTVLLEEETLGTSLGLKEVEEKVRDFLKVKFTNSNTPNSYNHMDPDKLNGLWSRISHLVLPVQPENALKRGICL
Chain of Follistatin-related protein 3 (Homo sapiens) (O95633 whole entry, looked up): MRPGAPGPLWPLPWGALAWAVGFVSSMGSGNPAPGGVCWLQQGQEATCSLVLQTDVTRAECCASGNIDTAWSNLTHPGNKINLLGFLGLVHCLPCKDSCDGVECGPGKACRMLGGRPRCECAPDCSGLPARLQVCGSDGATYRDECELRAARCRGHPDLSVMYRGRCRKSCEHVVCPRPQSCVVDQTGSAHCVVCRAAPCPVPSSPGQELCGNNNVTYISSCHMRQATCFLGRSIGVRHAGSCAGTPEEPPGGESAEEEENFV
Chain of Epidermal growth factor receptor (Homo sapiens) (P00533 whole entry, looked up): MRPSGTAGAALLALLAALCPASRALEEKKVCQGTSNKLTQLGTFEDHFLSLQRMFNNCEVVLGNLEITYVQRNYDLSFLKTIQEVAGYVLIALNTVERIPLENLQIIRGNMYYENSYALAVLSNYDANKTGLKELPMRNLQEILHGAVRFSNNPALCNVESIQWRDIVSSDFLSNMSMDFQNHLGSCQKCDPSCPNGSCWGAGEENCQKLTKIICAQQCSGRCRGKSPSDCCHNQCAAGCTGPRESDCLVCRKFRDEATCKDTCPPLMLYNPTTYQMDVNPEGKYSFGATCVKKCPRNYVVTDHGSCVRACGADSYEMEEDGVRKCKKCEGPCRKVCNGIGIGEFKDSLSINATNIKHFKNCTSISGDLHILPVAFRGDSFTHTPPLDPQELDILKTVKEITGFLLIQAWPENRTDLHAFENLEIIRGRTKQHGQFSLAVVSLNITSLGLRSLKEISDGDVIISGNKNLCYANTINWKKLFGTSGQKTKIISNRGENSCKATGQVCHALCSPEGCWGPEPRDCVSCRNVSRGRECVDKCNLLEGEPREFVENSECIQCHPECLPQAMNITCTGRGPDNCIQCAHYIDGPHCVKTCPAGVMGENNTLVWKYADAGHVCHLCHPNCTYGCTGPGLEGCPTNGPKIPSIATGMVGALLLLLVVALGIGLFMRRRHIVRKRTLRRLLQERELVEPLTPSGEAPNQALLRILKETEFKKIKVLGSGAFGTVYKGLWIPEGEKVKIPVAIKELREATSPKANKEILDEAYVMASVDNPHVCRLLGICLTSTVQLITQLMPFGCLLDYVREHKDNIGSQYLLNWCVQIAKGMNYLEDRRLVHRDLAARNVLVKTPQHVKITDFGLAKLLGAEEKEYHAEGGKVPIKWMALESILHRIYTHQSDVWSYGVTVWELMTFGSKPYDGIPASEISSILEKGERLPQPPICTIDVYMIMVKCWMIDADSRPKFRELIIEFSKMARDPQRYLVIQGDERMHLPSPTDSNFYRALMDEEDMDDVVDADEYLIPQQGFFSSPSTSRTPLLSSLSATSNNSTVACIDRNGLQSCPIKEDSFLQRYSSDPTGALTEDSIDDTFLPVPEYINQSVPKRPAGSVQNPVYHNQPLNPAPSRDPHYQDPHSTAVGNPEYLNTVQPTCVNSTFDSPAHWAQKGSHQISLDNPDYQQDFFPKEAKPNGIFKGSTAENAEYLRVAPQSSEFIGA
Chain of Dickkopf-related protein 1 (Homo sapiens) (O94907 whole entry, looked up): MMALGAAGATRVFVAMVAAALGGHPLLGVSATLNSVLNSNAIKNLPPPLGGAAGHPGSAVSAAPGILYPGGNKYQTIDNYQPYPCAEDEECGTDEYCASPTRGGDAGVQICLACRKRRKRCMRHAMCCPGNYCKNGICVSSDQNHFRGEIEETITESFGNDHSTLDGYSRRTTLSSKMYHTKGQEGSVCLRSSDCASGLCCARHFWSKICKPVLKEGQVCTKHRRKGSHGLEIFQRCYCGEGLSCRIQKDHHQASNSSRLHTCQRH
Chain of Fibroblast growth factor 10 (Homo sapiens) (O15520 whole entry, looked up): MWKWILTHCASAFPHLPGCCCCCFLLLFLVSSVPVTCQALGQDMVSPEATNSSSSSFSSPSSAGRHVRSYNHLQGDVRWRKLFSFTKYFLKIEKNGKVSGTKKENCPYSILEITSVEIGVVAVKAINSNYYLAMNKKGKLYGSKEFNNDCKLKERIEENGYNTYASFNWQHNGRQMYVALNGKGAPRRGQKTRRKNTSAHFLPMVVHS
Chain of Left-right determination factor 2 (Homo sapiens) (O00292 whole entry, looked up): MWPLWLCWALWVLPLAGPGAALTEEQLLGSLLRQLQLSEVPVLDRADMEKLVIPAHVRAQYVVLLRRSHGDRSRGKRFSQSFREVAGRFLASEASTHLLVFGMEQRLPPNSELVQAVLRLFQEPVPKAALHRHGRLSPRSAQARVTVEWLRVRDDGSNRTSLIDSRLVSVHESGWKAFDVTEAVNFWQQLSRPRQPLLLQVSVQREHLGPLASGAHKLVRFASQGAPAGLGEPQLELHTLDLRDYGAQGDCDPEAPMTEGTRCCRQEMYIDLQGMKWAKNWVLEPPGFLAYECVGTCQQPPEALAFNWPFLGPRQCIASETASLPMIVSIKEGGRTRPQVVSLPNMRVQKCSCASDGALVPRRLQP

Row | Structure (SMILES) | composite z-score [1] | composite z-score [2] | composite z-score [3] | z-score [4] | composite z-score [5] | composite z-score [6] | composite z-score [7] | composite z-score [8] | composite z-score [9] | composite z-score [10] | composite z-score [11] | z-score [12] | composite z-score [13] | composite z-score [14] | composite z-score [15] | composite z-score [16] | composite z-score [17] | composite z-score [18] | composite z-score [19] | composite z-score [20]
1 | CC(C)=CCCC(C)=CC(O)C1C=CC2C(=O)NC(=O)C2N1Nc1ccccn1 (stereo not given) | 1.52 | 0.0536 | -0.319 | -0.121 (inactive) | 1.46 | 1.29 | 1.68 | 1.55 | 1.76 | 1.6 | 1.13 | -0.156 | 1.45 | -0.188 | -1.15 | 0.176 | -0.153 | -0.0116 | 1 | 1.2
2 | CN(C)C(=O)[C@@]1(Cc2ccccc2CN=[N+]=[N-])COC(c2ccc(OCCCO)cc2)=N1 | 0.508 | 0.42 | 1.01 | -0.51 (inactive) | -0.0391 | -0.958 | -0.916 | -0.522 | -1.19 | 0.744 | 1.37 | -2 | -1.09 | 0.809 | 0.812 | -0.0478 | 0.0483 | -0.226 | -0.383 | 1.3
3 | O=C1O[C@@H](c2ccccc2)[C@@H](c2ccccc2)N2[C@@H](c3ccc(OCCO)cc3)[C@]3(C(=O)Nc4ccc(C#CC5(O)CCCCCC5)cc43)[C@@H](C(=O)Nc3nc4ccccc4s3)[C@H]12 | 0.943 | 0.552 | 0.662 | -0.102 (inactive) | 1.39 | 1.31 | 0.533 | 1.38 | 0.553 | 0.541 | 1.44 | -2.29 | 0.755 | 1.6 | 0.646 | 0.0775 | 0.156 | 0.516 | 1.34 | 1.41
4 | COc1ccc(C(=O)Nc2cccc(CN3C(=O)[C@]4(O[C@H](CC(=O)N5Cc6ccccc6C[C@H]5CO)[C@@H]([Si](C)(C)c5ccc(OC)cc5)[C@@H]4C)c4ccccc43)c2)cc1 | 0.895 | -0.245 | -0.362 | -0.865 (inactive) | 0.946 | 0.955 | 1.24 | 1.42 | 1.34 | 1.21 | 1.23 | -3.44 | 1.05 | 0.219 | -0.763 | 0.0194 | 0.0639 | 0.0811 | 0.711 | 1.12
5 | COC(=O)[C@@]1(Cc2ccc(F)cc2)[C@H]2c3cc(C(=O)N4CCCC4)n(Cc4ccccn4)c3C[C@H]2CN1C(=O)c1ccccc1 | 0.919 | 0.757 | 1.08 | -1.88 (inactive) | 0.426 | 0.453 | 0.214 | 0.156 | -0.398 | 0.855 | 1.42 | -1.73 | -0.649 | 1.36 | 0.652 | 0.139 | 0.704 | 0.874 | 1.33 | 0.23
6 | COCC(=C=CC[C@H](O)c1ccccc1OCCO)C[C@H](O)COCc1ccccc1 | 1.54 | 0.132 | -0.316 | -0.111 (inactive) | 1.49 | 0.342 | 0.335 | 0.3 | -0.06 | 0.627 | 1.2 | -1.51 | 0.0832 | 0.324 | -0.678 | -0.0685 | 0.275 | 0.589 | 1.36 | -0.346
7 | Cc1ccc(S[C@]2(C(=O)NCC(F)(F)F)CC(=O)N(Cc3ccccc3C(F)(F)F)[C@@H]2c2ccc(CO)cc2)cc1 | -0.57 | 0.228 | 0.942 | 0.338 (inactive) | -0.83 | -1.23 | -0.548 | -1.51 | -1.07 | 0.247 | -0.654 | 0.169 | -1.32 | -0.39 | 0.0313 | -0.199 | -0.253 | 0.526 | 0.0216 | -0.693
8 | O=C1C[C@@](C(=O)NC2CC2)(c2ccc([N+](=O)[O-])cc2)[C@@H](c2ccc(CO)cc2)N1C1CCCCC1 | 1.68 | 0.0035 | 0.49 | -0.975 (inactive) | 1.5 | 0.808 | 0.359 | 1.32 | 0.517 | 0.357 | 1.44 | -2.02 | 0.257 | 0.522 | 0.435 | -0.1 | 0.149 | -0.292 | 1.43 | 0.538
9 | Cc1ccc(S[C@]2(C(=O)NCCCN(C)C)CC(=O)N(Cc3ccccc3C(F)(F)F)[C@@H]2c2ccc(CO)cc2I)cc1 | 1.18 | -0.473 | -0.464 | -0.425 (inactive) | -0.54 | -0.605 | -1.04 | -0.402 | -1.25 | 0.812 | 0.545 | -2.37 | -1.17 | -0.252 | 0.236 | 0.264 | -0.403 | 1.27 | 0.28 | -0.0365
10 | CC1=C([C@H](O)CCc2ccccc2)[C@H](CO)n2c(=O)n(-c3ccccc3)c(=O)n2C1 | -0.385 | -0.204 | -0.48 | -1.04 (inactive) | 0.233 | 0.196 | 0.167 | -0.0401 | 0.231 | 0.472 | -0.679 | -0.508 | 0.209 | -0.524 | -0.604 | -0.0685 | -0.169 | -0.0438 | -0.395 | -0.105
11 | C=C(COC)C(=O)CC[C@@H](OC(C)=O)c1ccccc1OCCO | 1.29 | -0.232 | 0.313 | 1.34 (inactive) | 1.53 | -0.0163 | -0.0143 | 0.209 | -0.306 | 1.38 | 0.0358 | -2.72 | 0.325 | -0.85 | -0.976 | -0.175 | -0.0626 | 0.493 | 1.28 | 0.0746

— PubChem BioAssay
